# This is a sample that favours compounds with a hit; in the whole collection about 4.8% have one here.
# SUMO Mot1 rescue: SUMOylation pathway inhibition by Mot1-301 growth rescue. S. cerevisiae Mot1-301 growth rescue, ATP luminescence, 38.5C; percent above DMSO median, 100 means doubled. growth rescue, % at 18.8 µM. hit rate 1% among 320,000. AID 2716;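 active means every valid replicate shows activation above 250% relative to neutral control wells; inactive means the rest, any valid replicate at or below 250%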;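 further: OY570 slx delta 5 strain wells were the positive control but not used for scaling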
# HIF act: HIF pathway transcriptional activation; activation, % at 7.5 µM (by protocol); hit rate 0.32% among 300,000; U2OS HRE-luciferase reporter, luminescence; normalized: DMSO 0%, desferrioxamine 100%; AID 1910;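 active means mean activation of at least 10% of the iron chelator positive control signal, with at least half of replicates also reaching 10%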
# AI-2 QS modul: Vibrio harveyi AI-2 quorum sensing modulation; Vibrio harveyi JMH597 AI-2 luminescence/OD600 ratio, 9 h; stronger effect = lower value; strain lacks LuxN and CqsS sensors; 0 = neutral-control median; activity change, % at 7.5 µM; hit rate 0.4% among 300,000; AID 2094; in the data active means activity change below about -75%, passing the limit was not always enough;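 further: luminescence divided by OD600 gain over 9 h not by final OD600 alone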
# ALR inh: human ALR oxidase inhibition via reduced H2O2; P55789; purified ALR, DTT oxidation, H2O2 HRP-luminol luminescence; inhibition, % (no concentration beside the values); hit rate 3.8% among 290,000; AID 485317;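 active means mean replicate inhibition above about 79%, with every replicate also reaching it, limit read from the data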
# Target sequence (P55789 whole entry, looked up): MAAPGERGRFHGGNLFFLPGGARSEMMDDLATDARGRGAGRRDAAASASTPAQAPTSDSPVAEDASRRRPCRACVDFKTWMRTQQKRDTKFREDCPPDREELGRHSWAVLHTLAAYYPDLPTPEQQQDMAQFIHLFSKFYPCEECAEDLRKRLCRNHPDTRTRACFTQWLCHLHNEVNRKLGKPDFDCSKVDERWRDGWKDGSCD
# Mot1 SUMO dose: yeast SUMO pathway inhibition in dose response; shares compounds with SUMO Mot1 rescue; S. cerevisiae Mot1-301 galactose growth, ATP luminescence, 24 h; -100 = growth of slx-deleted rescue strain; 2,300 tested, under 10 active; growth activity, percent, % at 42 µM;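 active means Signal drops as the depositor expects, and the fitted half-maximal dose is no more than ten times the top valid tested dose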;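 further: more negative values mean stronger growth rescue toward the control strain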
# An asterisk follows results filed as active; ? = inconclusive; . = no result shown; + = active, no number; [ ] = another dose, or the depositor's remark.
SMILES,SUMO Mot1 rescue,HIF act,AI-2 QS modul,ALR inh,Mot1 SUMO dose
COc1ccc(OC)c(S(=O)(=O)Nc2cc3c4c(c2)C(C)C(=O)N4CCC3)c1 (configuration not stated),-13.6,2.0,13.6,-4.7,.
CCOC(=O)/C(=N/Nc1ccccc1)Sc1nnnn1-c1ccc(C)cc1,-10.1,0.0,20.0,-2.7,.
O=C(N/N=C/c1cc2cc3c(cc2nc1Cl)OCCO3)c1ccccc1O,-4.4,1.0,13.8,1.2,.
COc1ccc(-c2cc(C(=O)Nc3cc(C)ccc3O)no2)cc1,369.3*,3.7,44.6,2.0,0.7
CC(=O)N1N=C(c2ccc(C(C)(C)C)cc2)OC1(C)C,535.8*,-0.1,7.4,-15.7,0.1
CCOc1ccc(S(=O)(=O)NCCCn2ccnc2)cc1,-11.1,-0.5,3.2,-4.9,.
CCOc1ccc(NC(=O)CN(C)C(=O)c2ccc(OCc3ccccc3)c(OC)c2)cc1OCC,540.3*,-44.8,1.4,-12.8,0.5
Cc1cc(C)cc(OC(=O)CS(=O)c2ccc(C(F)(F)F)cc2[N+](=O)[O-])c1 (configuration not stated),511.2*,1.8,39.5,61.0,-0.7
Cc1ccc(C)n1-c1ccc(N(C)C)cc1,+,0.3,28.7,.,-0.1
CC(C)(C)c1ccc(C(=O)COC(=O)CN2C(=O)NC3(CCCC3)C2=O)cc1,522.3*,-0.3,11.1,-1.5,-0.3
Cc1[nH]n(-c2ccccc2)c(=O)c1/C=N/NC(=O)c1ccc(O)cc1O,-0.2,0.5,-1.4,.,.
CCOC(=O)N1CCN(C(=O)c2ccc3ccccc3c2)CC1,379.2*,-11.2,21.8,-4.5,-0.1
O=C(N/N=C/c1sc(N2CCOCC2)nc1-c1ccccc1)c1ccccc1Cl,-3.1,-0.1,2.5,-2.8,.
COc1ccc(Nc2oc(-c3cccs3)nc2C#N)cc1,918.0*,5.6,2.2,.,-0.8
Cc1ccc(NC2CC(=O)N(c3ccc(N4CCCCC4)cc3)C2=O)cc1 (configuration not stated),679.5*,0.0,11.9,-3.6,0.1[21 µM]
O=C(Nc1c(C(=O)N2CCN(c3ccccn3)CC2)oc2ccccc12)c1cccc([N+](=O)[O-])c1,2.2,-0.3,14.8,-3.2,.
COc1ccc(/C=N/NC(=O)CCOc2ccccc2C)cc1OC,.,0.3,-0.6,43.1,.
O=S(=O)(O)c1ccc(N=NNc2ccc(Br)cc2)cc1,539.3*,2.6,57.3,0.1,0.2
CCC(=O)N1CCN=C1SCc1cc(C)ccc1C,385.6,-2.5,20.1,?,.
O=C(Nc1ccc(F)cc1F)N1CCCN(c2ccc(C(F)(F)F)cn2)CC1,548.0*,-0.2,8.7,-4.8,-0.5
C[C@H](NC(=O)OC(C)(C)C)C(=O)NCC1CCC(C(=O)N[C@@H](Cc2ccccc2)C(=O)O)CC1 (some centres not stated),477.4*,-33.3,13.3,-11.8,0.6
CCN(C(=S)NCCOC)c1cccc2ccccc12,417.9*,-0.8,73.3,.,0.5
N#C/C(=N\Nc1ccccc1Cl)C(=O)c1ccccc1,5.5,-0.6,13.5,.,.
CCCc1cc(C(=O)Nc2ccc(CC)cc2)no1,90.4,1.3,14.8,.,.
O=C(OCc1ccccc1)c1cccc(-c2nnn(Cc3ccccc3)n2)c1,390.8*,0.5,-0.8,0.0,0.1
SMILES,SUMO Mot1 rescue,HIF act,AI-2 QS modul,ALR inh,Mot1 SUMO dose
O=C(CCCNC(=O)/C(=C/c1ccccc1F)NC(=O)c1ccccc1)OCc1ccccc1,495.9*,0.2,27.7,.,0.7
CN1C(=O)c2cccc3c(Cl)ccc(c23)C1=O,610.5*,-0.5,1.6,-6.8,0.6
S=c1[nH]nc(-c2cnccn2)n1-c1ccccc1,0.8,0.1,9.6,38.6,.
O=C(CSc1nc2ccccc2c(=O)[nH]1)c1cccs1,-4.2,-0.8,32.9,15.4,.
CCC(=O)Nc1ccc(Br)c(Cl)c1,702.5*,-0.1,3.6,-3.0,0.6
O=C(CSc1ccc(Br)cc1)Nc1ccccc1N1CCOCC1,722.4*,0.1,24.0,-2.5,-0.3
Cc1ccc(Oc2ccc(OCC(=O)Nc3ccncc3)cc2)cc1,378.1*,.,.,-6.7,0.0
O=C(OC1CO[C@H]2O[C@@H]1[C@H](OC(=O)c1ccccc1)[C@H]2OC(=O)c1ccccc1)c1ccccc1 (some centres not stated),-11.3,0.0,10.1,1.6,.
CCOC(=O)N1CCN(C(=O)CSc2ccc(C(=O)OC)cc2[N+](=O)[O-])CC1,1.4,0.5,0.5,-8.1,.
CS(=O)(=O)N1CCC(Oc2ccccc2C(=O)N2CCNC(=O)C2)CC1,401.2*,0.0,49.8,3.9,-0.2
CCc1nn(CC(=O)NCCCN(C)Cc2ccccc2)c(=O)c2cc3sc(C)cc3n12,-6.3,.,30.1,-9.9,.
Cc1c(C)c2ccc(OCC(=O)Nc3ccccc3C(N)=O)cc2oc1=O,0.4,-0.4,11.7,-32.8,.
COc1ccc(NC(=O)C2CCCN(C(=O)Nc3cccc(OC)c3)C2)cc1 (configuration not stated),380.9*,1.6,34.7,-4.8,0.0
O=C(NCCN1CCOCC1)/C(=C/c1ccc(Cl)cc1)NC(=O)c1ccccc1,36.4,-0.9,7.3,-16.2,.
CC12CC3(C)CC(C)(C1)CC(C(=O)NC(=S)N1CCCC1)(C2)C3,765.6*,0.2,31.2,-5.0,0.9
CC(=O)N1CCC2(CC1)CC(=O)c1cc(OCC(=O)N3CCCC3)ccc1O2,488.3*,-0.3,3.9,-2.9,0.6
Oc1ccc(Br)cc1C=Nc1ccc(Cl)cc1,-19.0,2.5,23.1,-17.5,.
COc1ccc2cc(C(=O)Nc3ccc(Cl)cc3)sc(=O)c2c1OC,752.4*,.,19.9,-5.2,0.3
N#C/C(=C\c1ccc(O)c(O)c1)C(=O)Nc1ccccc1,369.4*,.,.,99.1*,-0.7
O=C(/C=C/c1ccco1)NC(=S)Nc1cccc([N+](=O)[O-])c1,-5.9,1.0,36.4,16.0,.
COc1ccc2c(c1OC)C(=O)OC2CC(=O)c1ccc(O)cc1 (configuration not stated),-10.6,-0.2,8.2,21.9,.
CC(C)CN(C(=O)C1CSC2(C)CCC(=O)N12)c1c(N)n(Cc2ccccc2)c(=O)[nH]c1=O (configuration not stated),16.4,0.3,7.0,2.7,.
COc1ccc(/C=C(\C#N)C(=O)c2cccn2C)cc1,396.1*,-1.4,35.3,0.7,0.0
O=c1[nH]cnc2ccc([N+](=O)[O-])cc12,397.1*,0.0,11.2,-5.8,-0.2
Cc1nn(Cc2ccc(C(=O)Nc3ccccc3C(F)(F)F)o2)c(C)c1Br,440.0*,-0.2,18.8,-1.2,0.3

# Bioassay records (PubChem)
